Test results as given in PubChem BioAssay (NCATS).
Where “and” joins values, the source holds several entries; their conditions need not be identical. Equal values may be shown once. Records with an inconclusive call do not appear. Calls of active or inactive are those of the source. Unless noted, calls follow the shape of the dose curve; as a rule, active = well fitted curve in either direction with a large enough effect (not every such curve was filed as active); inconclusive = small, poorly fitted or top-dose-only effect, or another doubt; inactive = flat fitted curve, though single readings scatter.

What was measured:
[1] = AP1 Signaling Pathway (AID 357);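 also: ME-180 reporter cells stimulated with EGF at its EC50 level; % is scaled to controls: 0 for no effect and ±100 for the full control effect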
Outline: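 First, ME-180 AP-1-bla cells were cultured overnight at 37 °C in low-serum Opti-MEM. Next, titrated compounds with EC50 EGF were incubated 5 hours. Finally, CCF4 was added for 2.5 hours and the 460/530 nm ratio recorded.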

[2] = target: Cytochrome P450 1A2 (Homo sapiens) (UniProt P05177); test: p450-cyp1a2 (AID 410; calls by dose curve; also: potency is read from the fitted curve at half-maximal effect;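 as to activity change, negative = inhibition: -100% = full effect of reference inhibitor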)
Outline: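 Read-out is luminescence from luciferin produced by CYP1A2 demethylation of Luciferin-ME (100uM, at Km). Detection reagent stopped the 60 min NADPH-dependent reaction; signals were normalized to 57 uM furafylline.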

[3] = NFAT Signaling Pathway (AID 444); details: Jurkat NFAT-bla M1, carbachol, beta-lactamase ratio, 5 h;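 also: carbachol stimulus at about its EC50 of 1 µM final; % is scaled to controls: 0 for no effect and ±100 for the full control effect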
Outline: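 Read-out: CCF4 FRET ratio (460 nm/530 nm) after 1 h RT dye loading, used for %activity and AC50 from titration series. Cells: Jurkat NFAT-β-lactamase/M1 line, treated with compound plus 1 uM carbachol for 5 h, 37 °C.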

[4] = Stat Signaling Pathway (AID 446);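 also: ME-180 cervical cancer cells given 40 pM IL-6 alongside compound; SIE-controlled beta-lactamase reporter measured as 460/530 nm FRET emission ratio; % is scaled to controls: 0 for no effect and ±100 for the full control effect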
Outline: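 Normalization used AC90 stimulation (300 pM IL-6) and AC90 inhibition (125 nM pan-JAK inhibitor at 40 pM IL-6). The underlying signal is SIE-driven beta-lactamase in ME-180 cells after 5 h IL-6 exposure with compound.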

[5] = target: Glucocorticoid receptor (Homo sapiens) (UniProt P04150); test: GR-GFP Redistribution (AID 450;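 active = compounds whose dose series gives a full or clear partial fitted curve of increased nuclear translocation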; also: potency is read from the fitted curve at half-maximal effect); details: U2OS GR-GFP nuclear translocation, laser cytometry, 2 h
[6] = target: Glucocorticoid receptor (Homo sapiens) (UniProt P04150); test: GR-EFC Redistribution (AID 451; calls by dose curve; also: potency is read from the fitted curve at half-maximal effect); details: CHO-K1 GR-EFC translocation, beta-gal luminescence, 2 h
Outline: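 Translocation of GR-ED fusion to nuclear EA restores b-gal, read by luminescence after 1 h room-temperature detection. Engineered CHO-K1 biosensor cells, 1,000/well, exposed 2 h at 37 C to titrations up to 46 uM final.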

[7] = target: Mitogen-activated protein kinase 10 (Mus musculus) (UniProt Q61831); test: JNK3 AlphaScreen Assay (AID 530);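 also: kinase came from lysate of stimulated human HepG2 cells; signal reports phosphorylation of biotinylated GST-cJun 1-79 at Ser73 with 10 µM ATP; % is scaled to controls: 0 for no effect and ±100 for the full control effect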
Outline: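 Kinase buffer: 20 mM Tris-HCl pH 7.6, 10 mM MgCl2, 1 mM DTT, 0.1 mM Na3VO4, 0.01% Tween-20; ATP 10 uM. Substrate biotin-GST-cJun(1-79), enzyme from activated HepG2 lysates. Detection by Ser73 phospho-antibody AlphaScreen.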

[8] = target: 3',5'-cyclic-AMP phosphodiesterase 4B (Homo sapiens) (UniProt Q07343); test: qHTS Assay for Inhibitors of PDE-IV (AID 607; active = well fitted activation curve with a large enough effect in the main read-out, with a control signal flat, not every such curve was filed as active; also: % of control where 0% means no effect)
Outline: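 HEK293 ACTOne cells with CNG channel (1000/well), endogenous PDE4; membrane potential dye, compounds up to 22.9 uM final. Fluorescence Ex 535/Em 590; RO 20-1724 (100 uM final) as reference.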

[9] = qHTS Assay for Lipid Storage Modulators (AID 1519; calls by dose curve); details: Drosophila S3 cells, BODIPY lipid droplet/cell ratio, laser cytometry, cells loaded with oleic acid
Outline: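 Cells seeded at 5,000 per well were treated with compounds over a concentration series and loaded with oleic acid (400 uM, as added). Lipid droplet fluorescence (488 nm excitation, 500-530 nm channel) was read by laser-scanning cytometry and normalized to 20 uM Triacsin C.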

[10] = target: Ubiquitin carboxyl-terminal hydrolase 1 (Homo sapiens) (UniProt O94782); test: Inhibitors of USP1/UAF1: Pilot qHTS (AID 504865; active = well fitted curve in the direction sought with a large enough effect; an effect the other way counts as inactive or inconclusive; also: nearly all actives have a fitted effect of over 35% in size; also: potency is read from the fitted curve at half-maximal effect)
Outline: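 Deubiquitinase activity followed as kinetic rhodamine fluorescence release from 150 nM Ub-Rho. 1 nM USP1/UAF1 with compound, after 15 min room-temperature preincubation, in HEPES pH 7.8 buffer containing TCEP, EDTA, BSA and Tween-20.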

[11] = target: Cytochrome P450 3A4 (Homo sapiens) (UniProt P08684); test: qHTS Assay for Activators of Cytochrome P450 3A4 (AID 885; active = well fitted curve in the direction sought with a large enough effect; an effect the other way counts as inactive or inconclusive; also: nearly all actives have a fitted effect of over 65% in size; also: potency is read from the fitted curve at half-maximal effect)
Outline: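 Human CYP3A4 dealkylates Luciferin-PPXE to luciferin, which luciferase detection converts to light. Substrate was at its KM (25uM), buffer 200mM KPO4, reaction 60 min at RT.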

[12] = target: ATP-dependent 6-phosphofructokinase (Trypanosoma brucei brucei) (UniProt O15648); test: qHTS Assay to Find Inhibitors of T. brucei phosphofructokinase: hit validation (AID 492961; active = well fitted curve in the direction sought with a large enough effect; an effect the other way counts as inactive or inconclusive)
Outline: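 ADP-Glo luminescence read-out of ADP formed by 1.25 nM PFK from 0.1 mM ATP and 0.5 mM F6P (TEA pH 8.0, 45 min, RT). Compounds titrated; activity normalized to no-enzyme and full-enzyme controls.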

[13] = target: Luciferin 4-monooxygenase (Photinus pyralis) (UniProt P08659); test: Biochemical firefly luciferase enzyme assay for NPC (AID 624030; active = well fitted curve in the direction sought with a large enough effect; an effect the other way counts as inactive or inconclusive;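 also: purified P. pyralis luciferase at 10 nM with luciferin and ATP substrate; 0% = DMSO and -100% = full luciferase inhibition by PTC124 control; nearly all actives have a fitted effect of over 70% in size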)
Outline: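 Direct inhibition of firefly luciferase enzyme (10 nM final, 50 mM Tris Acetate) assessed by luminescence within 5 minutes. Percent activity scaled between DMSO and PTC124 positive control, with concentration-effect curves classified by fit quality and response.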

[14] = S16 Schwann cell viability assay (CellTiter-Glo assay) (AID 624031; active = well fitted curve in the direction sought with a large enough effect; an effect the other way counts as inactive or inconclusive;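 also: native untransfected S16 rat Schwann cells; cellular ATP luminescence as a viability measure; plate controls were DMSO-treated cells for no effect and cell-free wells for full effect; nearly all actives have a fitted effect of over 70% in size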)
Outline: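 Cells were seeded at 500-750 per well in phenol red-free DMEM with 10% FBS and left overnight. Compounds or DMSO were pinned in, incubation ran 24 h at 37 °C/5% CO2, then CellTiter-Glo reagent was added and luminescence measured.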

[15] = S16 Schwann cell PMP22 intronic element firefly luciferase assay (AID 624032; active = well fitted curve in the direction sought with a large enough effect; an effect the other way counts as inactive or inconclusive;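 also: plate controls were DMSO for no effect and PTC124 positive control mean for full effect; nearly all actives have a fitted effect of over 30% in size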)
Outline: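 Luciferase reporter of PMP22 intronic-element expression in stably transfected S16 rat Schwann cells, read by ONE-Glo luminescence after 24 h compound exposure at 37 C. Activity scaled between DMSO (0%) and positive-control PTC124; concentration-effect curves quality-classified.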

[16] = qHTS profiling for inhibitors of Plasmodium falciparum proliferation (AID 504749; active = well fitted curve in the direction sought with a large enough effect; an effect the other way counts as inactive or inconclusive;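 also: 0% = DMSO vehicle and full inhibition = artemisinin control; nearly all actives have a fitted effect of over 60% in size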); details: P. falciparum in erythrocytes, SYBR Green DNA, 72 h, at 28.7 µM (top of the series)
Outline: (§1)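 In a 72 h erythrocytic culture (37 C, humidified, 5% CO2) at 2.5% hematocrit and 0.3% starting parasitemia, compounds were tested; SYBR Green I in detergent lysis buffer stained parasite DNA overnight.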

3D7 = test: as above; details: P. falciparum in erythrocytes, SYBR Green DNA, 72 h; series mostly up to 28.7 µM
Outline: as §1

CP262 = test: as above; details: P. falciparum in erythrocytes, SYBR Green DNA, 72 h; series mostly up to 28.7 µM
Outline: as §1

ECU = test: as above; details: P. falciparum in erythrocytes, SYBR Green DNA, 72 h; series mostly up to 28.7 µM
Outline: as §1

HB3 = test: as above; details: P. falciparum in erythrocytes, SYBR Green DNA, 72 h; series mostly up to 28.7 µM
Outline: as §1

[17] = measured here: cell count channel max response
[18] = measured here: lipid channel max response

Chain of 3',5'-cyclic-AMP phosphodiesterase 4B (Homo sapiens) (Q07343 whole entry, looked up): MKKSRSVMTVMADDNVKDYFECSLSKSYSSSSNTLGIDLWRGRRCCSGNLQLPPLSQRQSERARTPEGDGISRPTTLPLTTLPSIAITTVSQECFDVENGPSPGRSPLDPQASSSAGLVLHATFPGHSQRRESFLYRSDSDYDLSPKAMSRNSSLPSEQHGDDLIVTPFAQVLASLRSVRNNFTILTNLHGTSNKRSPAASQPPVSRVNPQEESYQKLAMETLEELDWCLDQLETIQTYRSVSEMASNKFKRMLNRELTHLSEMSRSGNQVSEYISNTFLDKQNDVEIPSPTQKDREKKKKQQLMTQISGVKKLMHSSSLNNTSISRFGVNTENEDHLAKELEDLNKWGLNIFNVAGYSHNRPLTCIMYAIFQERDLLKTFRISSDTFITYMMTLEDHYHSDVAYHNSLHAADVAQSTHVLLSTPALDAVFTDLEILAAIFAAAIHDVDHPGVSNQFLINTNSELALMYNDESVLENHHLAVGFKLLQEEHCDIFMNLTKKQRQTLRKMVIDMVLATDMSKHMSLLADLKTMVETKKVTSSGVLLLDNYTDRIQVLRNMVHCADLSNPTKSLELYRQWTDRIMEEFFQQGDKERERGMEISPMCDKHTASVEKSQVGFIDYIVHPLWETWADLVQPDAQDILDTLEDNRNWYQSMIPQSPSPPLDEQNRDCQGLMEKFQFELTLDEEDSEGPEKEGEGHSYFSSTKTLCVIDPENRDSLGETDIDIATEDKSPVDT
Chain of Cytochrome P450 3A4 (Homo sapiens) (P08684 whole entry, looked up): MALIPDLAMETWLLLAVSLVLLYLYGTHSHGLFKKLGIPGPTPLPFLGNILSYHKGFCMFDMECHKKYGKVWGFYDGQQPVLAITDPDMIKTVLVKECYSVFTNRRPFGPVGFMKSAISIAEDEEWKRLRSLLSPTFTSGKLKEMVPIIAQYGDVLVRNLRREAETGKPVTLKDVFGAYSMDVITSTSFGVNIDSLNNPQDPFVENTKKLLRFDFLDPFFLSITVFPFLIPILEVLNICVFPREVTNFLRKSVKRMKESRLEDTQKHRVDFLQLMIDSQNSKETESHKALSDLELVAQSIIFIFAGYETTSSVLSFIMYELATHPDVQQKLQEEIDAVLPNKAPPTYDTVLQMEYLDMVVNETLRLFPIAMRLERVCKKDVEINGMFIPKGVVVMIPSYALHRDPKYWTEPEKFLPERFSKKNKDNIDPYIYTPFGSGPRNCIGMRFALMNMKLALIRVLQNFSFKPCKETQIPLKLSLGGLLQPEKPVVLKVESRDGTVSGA
Chain of Cytochrome P450 1A2 (Homo sapiens) (P05177 whole entry, looked up): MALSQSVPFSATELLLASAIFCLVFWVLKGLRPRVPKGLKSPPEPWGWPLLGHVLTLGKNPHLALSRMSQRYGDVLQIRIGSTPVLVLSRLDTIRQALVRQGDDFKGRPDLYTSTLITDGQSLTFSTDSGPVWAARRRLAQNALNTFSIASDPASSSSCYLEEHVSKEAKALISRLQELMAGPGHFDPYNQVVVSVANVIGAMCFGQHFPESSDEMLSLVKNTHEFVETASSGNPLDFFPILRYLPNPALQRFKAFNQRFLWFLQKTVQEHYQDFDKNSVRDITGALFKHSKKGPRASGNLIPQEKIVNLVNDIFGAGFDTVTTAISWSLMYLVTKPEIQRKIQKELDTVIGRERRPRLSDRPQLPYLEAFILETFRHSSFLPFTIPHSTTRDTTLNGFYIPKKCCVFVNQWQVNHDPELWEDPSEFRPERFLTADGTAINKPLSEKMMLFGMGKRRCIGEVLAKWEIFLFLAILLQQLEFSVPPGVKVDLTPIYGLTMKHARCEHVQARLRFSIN
Chain of Ubiquitin carboxyl-terminal hydrolase 1 (Homo sapiens) (O94782 whole entry, looked up): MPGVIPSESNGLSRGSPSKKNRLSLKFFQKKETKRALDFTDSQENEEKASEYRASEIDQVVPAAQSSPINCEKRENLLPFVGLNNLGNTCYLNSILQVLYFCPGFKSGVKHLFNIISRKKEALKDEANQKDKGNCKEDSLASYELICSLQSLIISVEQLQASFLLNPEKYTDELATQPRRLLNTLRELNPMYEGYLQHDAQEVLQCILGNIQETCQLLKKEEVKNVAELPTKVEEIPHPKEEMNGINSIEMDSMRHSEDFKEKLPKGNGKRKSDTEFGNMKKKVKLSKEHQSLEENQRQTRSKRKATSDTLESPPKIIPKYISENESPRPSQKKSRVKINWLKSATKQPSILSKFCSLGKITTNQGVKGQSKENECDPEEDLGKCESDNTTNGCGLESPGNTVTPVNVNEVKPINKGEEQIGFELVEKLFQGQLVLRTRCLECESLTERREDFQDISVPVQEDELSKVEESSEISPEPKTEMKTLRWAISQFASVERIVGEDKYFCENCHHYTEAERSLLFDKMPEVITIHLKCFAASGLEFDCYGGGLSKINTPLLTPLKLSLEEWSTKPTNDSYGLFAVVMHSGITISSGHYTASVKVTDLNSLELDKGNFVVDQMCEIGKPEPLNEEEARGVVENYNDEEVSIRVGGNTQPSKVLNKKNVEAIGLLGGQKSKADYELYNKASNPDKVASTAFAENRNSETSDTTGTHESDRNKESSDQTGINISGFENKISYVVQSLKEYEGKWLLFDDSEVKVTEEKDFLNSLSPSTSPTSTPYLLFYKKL
Chain of ATP-dependent 6-phosphofructokinase (Trypanosoma brucei brucei) (O15648 whole entry, looked up): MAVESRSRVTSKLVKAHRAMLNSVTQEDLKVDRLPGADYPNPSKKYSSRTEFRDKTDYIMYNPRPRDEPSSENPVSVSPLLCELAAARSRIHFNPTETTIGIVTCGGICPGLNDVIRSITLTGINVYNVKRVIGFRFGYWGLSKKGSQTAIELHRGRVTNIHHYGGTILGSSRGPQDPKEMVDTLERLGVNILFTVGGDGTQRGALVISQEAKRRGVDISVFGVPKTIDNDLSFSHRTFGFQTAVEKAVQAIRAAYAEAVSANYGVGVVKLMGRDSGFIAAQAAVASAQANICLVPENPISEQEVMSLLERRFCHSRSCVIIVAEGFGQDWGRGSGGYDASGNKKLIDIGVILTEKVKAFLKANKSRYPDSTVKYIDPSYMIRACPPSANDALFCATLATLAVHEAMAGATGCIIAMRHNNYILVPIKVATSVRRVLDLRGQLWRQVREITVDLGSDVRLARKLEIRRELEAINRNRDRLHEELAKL
Chain of Glucocorticoid receptor (Homo sapiens) (P04150 whole entry, looked up, the tested form may be a part): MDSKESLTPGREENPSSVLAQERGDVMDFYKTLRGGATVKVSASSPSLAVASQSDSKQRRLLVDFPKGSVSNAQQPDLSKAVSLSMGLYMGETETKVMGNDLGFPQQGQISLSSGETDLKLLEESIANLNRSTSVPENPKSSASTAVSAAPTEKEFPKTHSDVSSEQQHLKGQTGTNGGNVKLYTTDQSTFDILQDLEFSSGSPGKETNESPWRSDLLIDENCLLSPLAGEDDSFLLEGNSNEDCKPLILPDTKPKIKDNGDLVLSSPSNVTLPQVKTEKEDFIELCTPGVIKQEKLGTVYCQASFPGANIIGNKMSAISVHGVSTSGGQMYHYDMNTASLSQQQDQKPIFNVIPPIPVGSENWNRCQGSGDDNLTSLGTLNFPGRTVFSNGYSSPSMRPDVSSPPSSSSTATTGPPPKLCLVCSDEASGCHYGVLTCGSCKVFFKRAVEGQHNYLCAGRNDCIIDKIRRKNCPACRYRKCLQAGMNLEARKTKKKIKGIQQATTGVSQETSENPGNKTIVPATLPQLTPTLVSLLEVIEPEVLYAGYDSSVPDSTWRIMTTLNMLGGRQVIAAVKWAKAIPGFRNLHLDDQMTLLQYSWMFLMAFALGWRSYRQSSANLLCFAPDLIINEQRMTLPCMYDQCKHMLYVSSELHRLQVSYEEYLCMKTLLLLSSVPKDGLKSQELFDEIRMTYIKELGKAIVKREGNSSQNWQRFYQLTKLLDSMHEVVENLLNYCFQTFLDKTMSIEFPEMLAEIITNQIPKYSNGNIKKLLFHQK
Chain of Luciferin 4-monooxygenase (Photinus pyralis) (P08659 whole entry, looked up): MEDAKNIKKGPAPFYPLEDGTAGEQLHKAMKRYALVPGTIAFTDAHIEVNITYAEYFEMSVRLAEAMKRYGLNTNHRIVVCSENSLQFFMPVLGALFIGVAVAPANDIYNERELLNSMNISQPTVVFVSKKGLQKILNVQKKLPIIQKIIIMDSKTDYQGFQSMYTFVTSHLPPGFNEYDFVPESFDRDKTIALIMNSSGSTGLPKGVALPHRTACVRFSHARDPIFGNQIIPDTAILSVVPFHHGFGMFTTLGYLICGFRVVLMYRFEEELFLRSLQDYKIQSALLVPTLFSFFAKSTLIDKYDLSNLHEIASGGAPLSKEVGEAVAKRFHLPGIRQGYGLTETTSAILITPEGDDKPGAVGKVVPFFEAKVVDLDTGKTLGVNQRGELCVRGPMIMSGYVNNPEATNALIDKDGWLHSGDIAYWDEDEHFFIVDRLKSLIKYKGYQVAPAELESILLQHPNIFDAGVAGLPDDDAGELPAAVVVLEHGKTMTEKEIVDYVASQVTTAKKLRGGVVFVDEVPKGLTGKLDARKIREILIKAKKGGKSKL

COC1=C[C@H]2C3=C([C@H]2C1=O)[C@H](NC(C)=O)CCc1cc(OC)c(OC)c(OC)c13
1.69%: max response [9, 17]
2.18%: max response [9, 18]
inactive: outcome [1] | Potency [2] | activity change, negative = inhibition ([3]; at 17.2 µM (top of the series)) -4.77% | outcome [4] | Potency [5] > 20.6 µM | Potency [6] > 20.6 µM | outcome [7] | Potency [8] | activity change, negative = inhibition ([9]; at 25.7 µM (top of the series)) 0.263%

COc1cc(C(=O)OC2C[C@H]3CC[C@@H](C2)N3C)ccc1O (stereo partly drawn)
-32.4%: max response [9, 17]
-27.3%: max response [9, 18]
inactive: outcome [1] | Potency [2] | outcome [4] | Potency [5] > 20.6 µM | Potency [6] > 20.6 µM | outcome [7] | Potency [8] | activity change, negative = inhibition ([9]; at 25.7 µM (top of the series)) 2.65% | Potency [10]

N#Cc1ccc(CN2CCC3(CC2)CCN(C(=O)Oc2ccccc2)CC3)cc1
inactive: outcome [1] | Potency [2] | outcome [4] | Potency [6] > 46 µM | outcome [7] | Potency [8] | activity change, negative = inhibition ([9]; at 57.5 µM (top of the series)) 0.91%
-4.88%: max response [9, 17]
-1.78%: max response [9, 18]
active: Potency [11] 15.8 µM

COc1cc2c(cc1O)[C@H]1Cc3ccc(OC)c(O)c3CN1CC2
-2.59%: max response [9, 17]
active: Potency [2] 15.8 µM | Potency [10] 10 µM
-3.7%: max response [9, 18]
inactive: outcome [1] | outcome [4] | Potency [5] > 20.6 µM | Potency [6] > 20.6 µM | outcome [7] | Potency [8] | Potency [11] | activity change, negative = inhibition ([9]; at 25.7 µM (top of the series)) -1.48%

CCN1C[C@]2(COC)CC[C@H](O)[C@@]34[C@@H]5C[C@H]6[C@@H](OC)[C@H]5[C@](O)(C[C@@H]6OC)[C@@](O)([C@@H](OC)[C@H]23)[C@@H]14
-9.81%: max response [9, 18]
inactive: outcome [1] | Potency [2] | activity change, negative = inhibition ([3]; at 17.2 µM (top of the series)) 2.57% | outcome [4] | Potency [5] > 20.6 µM | Potency [6] > 20.6 µM | outcome [7] | Potency [8] | activity change, negative = inhibition ([9]; at 25.7 µM (top of the series)) 0.923% | Potency [10]
-10.9%: max response [9, 17]

C[C@@]12CC(=O)[C@H]3[C@@H](CCC4=CC(=O)CC[C@]43C)[C@H]1CCC2=O
inactive: outcome [1] | Potency [2] | activity change, negative = inhibition ([3]; at 17.2 µM (top of the series)) 2.56% | outcome [4] | Potency [5] > 20.6 µM | Potency [6] > 20.6 µM | outcome [7] | Potency [8] | activity change, negative = inhibition ([9]; at 25.7 µM (top of the series)) -2.03% | Potency [10]
-10.7%: max response [9, 17]
-12.2%: max response [9, 18]

N[C@H]1C[C@H]1c1ccccc1
5.35%: max response [9, 17]
inactive: outcome [1] | activity change, negative = inhibition ([3]; at 17.2 µM (top of the series)) -3.83% | outcome [4] | Potency [8] | activity change, negative = inhibition ([9]; at 25.7 µM (top of the series)) -0.294% | Potency [12] | Potency [10] | Potency [13] | Potency [14] | Potency [15] | activity, negative = inhibition ([16]; parasite line A) 10.1% | activity, negative = inhibition ([16]; parasite line B) 3.27% | Potency (3D7) | Potency (CP262) | Potency (ECU) | Potency (HB3)
3.84%: max response [9, 18]
active: Potency [2] 5.01 µM

CC[C@@]1(c2ccc(N)cc2)CCC(=O)NC1=O
-3.22%: max response [9, 17]
inactive: outcome [1] | activity change, negative = inhibition ([3]; at 17.2 µM (top of the series)) -14.6% | activity change, negative = inhibition ([3]; at 38 µM (top of the series)) 6.21% | outcome [4] | Potency [5] > 46 µM and > 20.6 µM | Potency [6] > 46 µM and > 20.6 µM | outcome [7] | Potency [8] | Potency [11] | activity change, negative = inhibition ([9]; at 25.7 µM (top of the series)) 0.179% | Potency [12] | Potency [10] | Potency [13] | Potency [14] | Potency [15] | activity, negative = inhibition ([16]; parasite line A) 3.34% | activity, negative = inhibition ([16]; parasite line B) 3.27% | Potency (3D7) | Potency (CP262) | Potency (ECU) | Potency (HB3)
-2.21%: max response [9, 18]

CC(C)N(CC[C@@](C(N)=O)(c1ccccc1)c1ccccn1)C(C)C
-13.9%: max response [9, 17]
-14.1%: max response [9, 18]
inactive: outcome [1] | Potency [2] | outcome [4] | outcome [7] | Potency [8] | Potency [11] | activity change, negative = inhibition ([9]; at 25.7 µM (top of the series)) 0.14% | Potency [12] | Potency [10] | Potency [13] | Potency [14] | Potency [15] | activity, negative = inhibition ([16]; parasite line A) 9.42% | activity, negative = inhibition ([16]; parasite line B) 2.7% | Potency (3D7) | Potency (CP262) | Potency (ECU) | Potency (HB3)

C=C[C@]12CN(C)[C@H]3C1[C@@]1(C(=O)Nc4ccccc41)[C@H]1C[C@H]2[C@H]3CO1
-17.8%: max response [9, 18]
-11.8%: max response [9, 17]
inactive: outcome [1] | Potency [2] | outcome [4] | Potency [5] > 20.6 µM | Potency [6] > 20.6 µM | outcome [7] | Potency [8] | activity change, negative = inhibition ([9]; at 25.7 µM (top of the series)) -5.3% | Potency [10]

C/C=C1\C[C@H](C)[C@@](O)(CO)C(=O)OCC2=CCN3CC[C@@H](OC1=O)[C@@H]23
5.25%: max response [9, 18]
inactive: outcome [1] | Potency [2] | activity change, negative = inhibition ([3]; at 17.2 µM (top of the series)) -20.5% | outcome [4] | Potency [5] > 20.6 µM | Potency [6] > 20.6 µM | outcome [7] | Potency [8] | activity change, negative = inhibition ([9]; at 25.7 µM (top of the series)) 0.17%
4.82%: max response [9, 17]

CC[C@H](C)C(=O)O[C@@H]1[C@H](O)[C@@H]2[C@H](CN3C[C@@H](C)CC[C@@H]3[C@@]2(C)O)[C@@H]2C[C@@]34O[C@@]5(O)[C@@H](OC(=O)[C@](C)(O)CC)CC[C@@]3(C)[C@H]5[C@H](OC(C)=O)[C@@H](OC(C)=O)[C@H]4[C@]12O
inactive: outcome [1] | Potency [2] | activity change, negative = inhibition ([3]; at 17.2 µM (top of the series)) -8.39% | outcome [4] | Potency [5] > 20.6 µM | Potency [6] > 20.6 µM | outcome [7] | Potency [8] | activity change, negative = inhibition ([9]; at 25.7 µM (top of the series)) -1.19%
-2.6%: max response [9, 17]
-3.1%: max response [9, 18]
